Screening results deposited in PubChem BioAssay by Broad Institute.
BioA inh – inhibitors of Mycobacterium tuberculosis BioA enzyme. purified M. tuberculosis BioA enzyme, plate reader. inhibition, % at 9.99 µM. 0.096% of 360,000 active. AID 602481; in the data active = inhibition above about 40%
PrP 5UTR inh – suppresses PrP 5' UTR mRNA reporter expression | cell-based PrP 5' UTR mRNA reporter, plate reader | inhibition, % (no concentration beside the values) | 0.35% of 340,000 active | AID 488862; in the data active = inhibition above about 52%
TcdB inh – inhibitors of Clostridioides difficile toxin B glycohydrolase; P18177; 0.24% of 350,000 active; AID 652162; TcdB glycohydrolase enzymatic assay, plate reader; inhibition, % at 9.99 µM; in the data active = inhibition above about 10%
Target sequence (P18177 whole entry, looked up): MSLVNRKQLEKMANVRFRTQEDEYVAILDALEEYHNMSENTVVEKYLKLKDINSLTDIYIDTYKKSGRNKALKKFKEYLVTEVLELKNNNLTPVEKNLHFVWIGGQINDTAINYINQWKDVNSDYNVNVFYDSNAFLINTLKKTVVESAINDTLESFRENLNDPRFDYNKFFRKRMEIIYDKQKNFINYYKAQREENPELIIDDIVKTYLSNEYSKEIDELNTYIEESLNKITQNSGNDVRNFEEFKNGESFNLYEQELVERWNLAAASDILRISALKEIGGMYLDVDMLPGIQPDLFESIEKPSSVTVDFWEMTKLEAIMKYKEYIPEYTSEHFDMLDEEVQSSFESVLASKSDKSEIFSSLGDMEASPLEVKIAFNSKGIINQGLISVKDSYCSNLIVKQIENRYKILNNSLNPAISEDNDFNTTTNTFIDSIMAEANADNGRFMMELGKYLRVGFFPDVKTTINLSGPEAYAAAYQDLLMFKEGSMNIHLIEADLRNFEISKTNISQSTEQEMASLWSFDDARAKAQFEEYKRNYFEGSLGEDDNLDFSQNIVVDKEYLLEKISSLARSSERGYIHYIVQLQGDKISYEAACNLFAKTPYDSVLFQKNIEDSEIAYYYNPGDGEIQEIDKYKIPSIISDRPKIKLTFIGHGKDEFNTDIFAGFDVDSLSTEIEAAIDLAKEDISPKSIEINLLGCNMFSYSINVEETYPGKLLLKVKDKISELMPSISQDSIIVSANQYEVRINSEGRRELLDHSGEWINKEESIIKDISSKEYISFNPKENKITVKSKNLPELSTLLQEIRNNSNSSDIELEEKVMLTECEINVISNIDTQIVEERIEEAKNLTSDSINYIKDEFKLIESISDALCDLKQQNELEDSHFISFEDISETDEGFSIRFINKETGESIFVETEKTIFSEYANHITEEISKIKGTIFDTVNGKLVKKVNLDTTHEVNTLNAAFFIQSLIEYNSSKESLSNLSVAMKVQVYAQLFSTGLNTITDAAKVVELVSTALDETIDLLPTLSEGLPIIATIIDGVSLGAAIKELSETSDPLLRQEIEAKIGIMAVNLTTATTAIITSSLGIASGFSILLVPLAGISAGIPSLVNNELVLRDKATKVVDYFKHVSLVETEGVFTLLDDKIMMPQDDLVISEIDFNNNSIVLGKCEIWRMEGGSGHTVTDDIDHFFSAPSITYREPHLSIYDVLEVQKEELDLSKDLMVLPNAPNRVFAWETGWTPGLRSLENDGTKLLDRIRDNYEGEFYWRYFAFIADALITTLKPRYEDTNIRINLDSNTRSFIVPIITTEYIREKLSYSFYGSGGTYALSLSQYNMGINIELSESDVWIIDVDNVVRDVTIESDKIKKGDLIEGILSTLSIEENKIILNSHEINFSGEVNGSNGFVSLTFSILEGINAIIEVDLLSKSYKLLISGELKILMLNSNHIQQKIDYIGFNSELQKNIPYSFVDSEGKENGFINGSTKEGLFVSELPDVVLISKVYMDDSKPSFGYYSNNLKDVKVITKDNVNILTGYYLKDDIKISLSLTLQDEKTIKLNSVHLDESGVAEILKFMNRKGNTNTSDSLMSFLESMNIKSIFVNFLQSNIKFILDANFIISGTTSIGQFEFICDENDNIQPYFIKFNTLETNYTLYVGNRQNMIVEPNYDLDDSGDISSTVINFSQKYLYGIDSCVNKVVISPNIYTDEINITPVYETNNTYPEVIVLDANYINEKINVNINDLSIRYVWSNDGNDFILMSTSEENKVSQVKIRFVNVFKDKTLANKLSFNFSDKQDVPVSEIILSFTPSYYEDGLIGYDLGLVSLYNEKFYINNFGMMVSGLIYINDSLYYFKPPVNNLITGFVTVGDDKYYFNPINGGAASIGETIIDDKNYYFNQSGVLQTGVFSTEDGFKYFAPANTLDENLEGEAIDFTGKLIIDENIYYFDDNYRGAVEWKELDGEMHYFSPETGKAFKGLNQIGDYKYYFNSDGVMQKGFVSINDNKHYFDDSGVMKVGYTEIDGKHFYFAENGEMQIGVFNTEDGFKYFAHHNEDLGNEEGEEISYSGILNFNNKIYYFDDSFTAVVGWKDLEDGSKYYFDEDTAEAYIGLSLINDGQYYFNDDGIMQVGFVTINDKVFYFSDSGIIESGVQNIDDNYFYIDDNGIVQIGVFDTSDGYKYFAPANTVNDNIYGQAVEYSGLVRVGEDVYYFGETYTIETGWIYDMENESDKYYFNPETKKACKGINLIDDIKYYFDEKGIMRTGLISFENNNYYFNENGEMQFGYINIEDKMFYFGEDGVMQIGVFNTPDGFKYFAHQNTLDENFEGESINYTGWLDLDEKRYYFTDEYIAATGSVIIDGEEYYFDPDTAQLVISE
FadD28 binding – M. tuberculosis FadD28 bisubstrate binding inhibition; AID 588549; 0.22% of 360,000 active; FadD28 bisubstrate probe binding, fluorescence polarization; inhibition, % at 12.5 µM; in the data active = inhibition above about 8.5%, passing the limit was not always enough
PfHsp40 yeast – rescue of PfHsp40-mediated yeast toxicity; growth rescue, % at 12.5 µM; 0.68% of 340,000 active; S. cerevisiae expressing PfHsp40, growth rescue, ATP luminescence; in the data active = growth rescue above about 28%, passing the limit was not always enough;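 note: yeast W303a lacking pdr1 and pdr3 grown in galactose medium; growth measured after three days at 30 °C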
Numbers stand for hits; ! = not confirmed by another sample. In the library only some 1.1% were active in any assay of this set; here they are far more common.

Cc1ccc(S(=O)(=O)N2CCCCC2C(=O)NCc2ccco2)cc1 (centres undefined) was read as BioA inh inactive, PrP 5UTR inh inactive, FadD28 binding inactive and PfHsp40 yeast inactive.
For O=C(Cc1ccccc1F)Nc1nc(-c2ccc(F)c(F)c2)cs1 the results were PrP 5UTR inh inactive, TcdB inh inactive, FadD28 binding inactive and PfHsp40 yeast 242.
For Clc1ccc(C(Cn2ccnc2)OCc2c(Cl)cccc2Cl)c(Cl)c1 (centres undefined) the results were BioA inh inactive, PrP 5UTR inh inactive, TcdB inh inactive, FadD28 binding inactive and PfHsp40 yeast 103.
`COc1ccc(C#Cc2cnc3c(c2)C(=O)N([C@@H](C)CO)C[C@@H](C)[C@H](CN(C)C(=O)CN(C)C)O3)cc1` gave BioA inh inactive and TcdB inh inactive.
C=CC[C@@H](Cc1ccc(F)cc1)C(=O)OC[C@@H]1CCCN1C(=O)[C@H](CC=C)CC(=O)N(CCO)Cc1ccccc1 was read as BioA inh inactive, PrP 5UTR inh inactive, TcdB inh inactive, FadD28 binding inactive and PfHsp40 yeast 37.
`C[C@H]1C=C(C(=O)NCc2nc3ccccc3[nH]2)O[C@@H](OCc2ccc(CO)cc2)C1` gave BioA inh inactive, PrP 5UTR inh inactive, TcdB inh 11!, FadD28 binding inactive and PfHsp40 yeast inactive.
NS(=O)(=O)OCC(Cc1ccccc1)N1C(=O)c2ccccc2C1=O (centres undefined) was read as BioA inh inactive, PrP 5UTR inh inactive, TcdB inh inactive, FadD28 binding inactive and PfHsp40 yeast 75.4.
`COC1=CC(=O)C(O)=C(CCCCCCC/C=C/CCCCCCCC2=C(O)C(=O)C=C(OC)C2=O)C1=O` gave BioA inh inactive, PrP 5UTR inh inactive, FadD28 binding 21.7 and PfHsp40 yeast inactive.
For Cc1cccc(C)c1N1C(=O)C2ON(c3ccccc3)C(c3ccncc3)C2C1=O (centres undefined) the results were BioA inh inactive, PrP 5UTR inh inactive, TcdB inh inactive, FadD28 binding inactive and PfHsp40 yeast 253.7.
Screening O=S(=O)(c1ccccc1)N1CCN(Cc2nnc(-c3ccccc3)o2)CC1 returned BioA inh inactive, TcdB inh 10 and FadD28 binding inactive.
For C=CCC[C@@H](Cc1ccc(F)cc1)C(=O)OC[C@@H]1CCCN1C(=O)[C@@H](CC=C)CC(=O)N[C@@H](CO)Cc1ccccc1 the results were BioA inh inactive, PrP 5UTR inh inactive, TcdB inh inactive, FadD28 binding inactive and PfHsp40 yeast 41.
Screening COc1ccccc1NC(=O)N[C@H]1CC[C@@H](CC(=O)N[C@@H](C)c2ccccc2)O[C@@H]1CO returned BioA inh inactive and TcdB inh inactive.
`C#CCOCCOCCOCCNc1nc(N2CCN(C(=O)[C@H](CCCCN)n3cc([C@@H](N)C(C)CC)nn3)CC2)nc(N2CCN(C(=O)[C@H](Cc3cc4ccccc4[nH]3)n3cc([C@@H](N)CC(C)C)nn3)CC2)n1` (some centres undefined) gave BioA inh inactive, PrP 5UTR inh inactive, FadD28 binding inactive and PfHsp40 yeast 38.6.
COc1ccc(/C(C)=N/Nc2cccc(C(=O)O)c2)cc1OC was read as BioA inh inactive, PrP 5UTR inh inactive, TcdB inh inactive, FadD28 binding inactive and PfHsp40 yeast inactive.
O=C(Cc1ccccc1)Nc1ccc(S(=O)(=O)N2CCCC2)cc1 was read as BioA inh inactive, PrP 5UTR inh inactive, TcdB inh inactive, FadD28 binding inactive and PfHsp40 yeast inactive.
`COc1cccc(/C=N/NC(=S)Nc2cccc(S(=O)(=O)N(C)C)c2)c1` gave BioA inh inactive, PrP 5UTR inh inactive, TcdB inh inactive, FadD28 binding inactive and PfHsp40 yeast inactive.
Screening COc1cc(C(=O)O)c2c(c1C)OC(=O)c1c(C)cc(O)c(C=O)c1O2 returned BioA inh inactive, PrP 5UTR inh inactive, FadD28 binding inactive and PfHsp40 yeast 86.4.
`O=C(Nc1sc2c(c1C(=O)O)CCCC2)c1ccc(Cl)cc1` gave BioA inh inactive, PrP 5UTR inh inactive, TcdB inh 11.7, FadD28 binding inactive and PfHsp40 yeast inactive.
For C=CS(=O)(=O)c1sc(Cl)c(N2CCOCC2)c1[N+](=O)[O-] the results were PrP 5UTR inh inactive, FadD28 binding inactive and PfHsp40 yeast 482.
`O=C(Cc1coc2cc(O)ccc12)NNC(=O)c1cccs1` gave BioA inh inactive, PrP 5UTR inh inactive, TcdB inh 19.4, FadD28 binding inactive and PfHsp40 yeast inactive.
`CCCNC(=O)C[C@@H]1CC[C@@H]2[C@@H](COc3ccc(NC(=O)c4cscn4)cc3C(=O)N2C)O1` gave BioA inh inactive.
O=C(N/N=C\c1cccc([N+](=O)[O-])c1O)C1COc2ccccc2O1 (centres undefined) was read as BioA inh inactive, PrP 5UTR inh inactive, FadD28 binding inactive and PfHsp40 yeast 42.
COc1ccccc1-n1c(SCC(=O)O)nc2c(sc(=S)n2-c2ccc(Cl)c(C)c2)c1=O was read as BioA inh inactive, PrP 5UTR inh inactive, TcdB inh 13, FadD28 binding inactive and PfHsp40 yeast inactive.
O=C(NNc1c(Cl)cc(Cl)cc1Cl)c1cccc([N+](=O)[O-])c1 was read as BioA inh inactive, PrP 5UTR inh inactive, FadD28 binding inactive and PfHsp40 yeast 192.
Screening COc1cc(/C=N/NC(=O)c2c(-c3c(Cl)cccc3Cl)noc2C)ccc1OCC(N)=O returned BioA inh inactive, PrP 5UTR inh inactive, TcdB inh inactive, FadD28 binding inactive and PfHsp40 yeast inactive.
Screening CO[C@@H]1CN(C)C(=O)c2ccc(NC(=O)C3CC3)cc2OC[C@@H](C)N(CCC(F)(F)F)C[C@@H]1C returned BioA inh inactive and TcdB inh inactive.
For COc1cc2c(c(OC)c1OC)-c1ccc(O)c(=O)cc1[C@@H](NC(C)=O)CC2 the results were BioA inh inactive, PrP 5UTR inh inactive, TcdB inh inactive, FadD28 binding inactive and PfHsp40 yeast 325.5.
C[C@H]1CN([C@@H](C)CO)C(=O)Cc2cc(N(C)C)ccc2O[C@H]1CN(C)Cc1ccc(Oc2ccccc2)cc1 was read as BioA inh inactive and TcdB inh inactive.
`Cc1noc(C)c1NC(=O)N(C)C[C@H]1Oc2ccc(NS(C)(=O)=O)cc2CC(=O)N([C@H](C)CO)C[C@@H]1C` gave BioA inh inactive.
`Cc1ccc(CSCCNC(=O)c2ccc(NS(C)(=O)=O)cc2)cc1` gave BioA inh inactive, PrP 5UTR inh inactive, TcdB inh inactive, FadD28 binding 15 and PfHsp40 yeast inactive.
For O=C(N/N=C/c1ccc(O)c(O)c1)C1CC1 the results were BioA inh inactive, TcdB inh 16 and FadD28 binding inactive.
For N#Cc1c(Cl)nsc1NC(=O)c1ccccc1 the results were PrP 5UTR inh inactive, TcdB inh inactive, FadD28 binding inactive and PfHsp40 yeast 217.
Screening Oc1ccc(Br)cc1/C=N/n1c(C2CCCCC2)n[nH]c1=S returned BioA inh inactive, PrP 5UTR inh inactive, TcdB inh inactive, FadD28 binding 15.8 and PfHsp40 yeast inactive.
For CC(=O)NC(c1ccc(C)cc1)c1cc(Cl)c2cccnc2c1O (centres undefined) the results were BioA inh inactive, PrP 5UTR inh inactive, TcdB inh inactive, FadD28 binding inactive and PfHsp40 yeast inactive.
